T cruzi growth-1: T. cruzi intracellular proliferation inhibitors, primary screen, cell-based, beta-gal Tulahuen parasites, NIH3T3 host, luminescence; inhibition, % at 8.34 µM; AID 624255, 2012; 77,000 tested, 5.9% active; T. cruzi beta-gal in NIH3T3, GalScreen luminescence, 90 h;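 active = mean inhibition above about 93%, with at least 55% of replicates each passing it, limit read from the data, passing the limit was not always enough; inconclusive = only one of those two conditions holds; inactive = neither condition holds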
Pf Dd2 growth: P. falciparum Dd2 growth inhibitors, primary screen, SYBR Green fluorescence, single dose replicates; 72 h; stronger effect = lower value; activity change, % at 10 µM; 94,000 tested, 2.3% active; AID 1159554, 2015; in the data active = activity change below about -80%; inconclusive = no clear call, values can overlap the other calls
C diff growth: C. difficile growth inhibitors, primary screen, HTS | Clostridium difficile clinical isolate growth, OD600, 24 h; stronger effect = lower value | AID 1259249, 2017 | growth activity, negative = inhibition, % at 16 µg/mL (by protocol) | 86,000 tested, 0.25% active;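 active = mean growth activity at or below -80% and every replicate also at or below -80%; inconclusive = mean at or below -80% but some replicate above -80%; inactive = mean growth activity above -80%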
T cruzi growth-2: T. cruzi intracellular proliferation inhibitors, confirmation, cell-based, NIH3T3 host, beta-gal parasite, luminescence, cherry-pick. shares compounds with T cruzi growth-1. T. cruzi beta-gal in NIH3T3, GalScreen luminescence, 90 h. inhibition, % at 8.35 µM. 5,600 tested, 72% active;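 active = mean replicate inhibition above about 95% and at least 55% of replicates individually reaching it, limit read from the data; inconclusive = only one of the two criteria is met; inactive = neither criterion is met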
T cruzi growth-3: inhibitors of intracellular T. cruzi replication, confirmation, NIH3T3 host cells, beta-gal parasites, cherry-pick, set 2; shares compounds with T cruzi growth-1; T. cruzi beta-gal in NIH3T3, GalScreen luminescence, 90 h; inhibition, % at 2.09 µM; 5,600 tested, 21% active;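 active = mean inhibition above about 95%, with at least 55% of replicates also reaching it, limit read from the data; inconclusive = meets just one of the two conditions; inactive = meets neither condition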
NIH3T3 tox: cytotoxicity in mouse NIH/3T3 fibroblasts, confirmation, cytotoxicity control for T. cruzi proliferation inhibitor project, cell-based, cherry-pick, single point; cytotoxicity (signal decrease), % at 8.35 µM; shares compounds with T cruzi growth-1; 5,600 tested, 14% active; NIH/3T3 viability, CellTiter-Glo ATP luminescence, 90 h;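 active = mean signal decrease across replicates above about 35% based on untreated-well scatter, with enough replicates individually passing, limit read from the data; inconclusive = no rule stated though some were filed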
NIH3T3 tox 2: NIH/3T3 fibroblast cytotoxicity, confirmation, cytotoxicity control, cell-based, cherry-pick, single point, set 2 | AID 651744, 2012 | 5,600 tested, 56% active | NIH/3T3 viability, CellTiter-Glo ATP luminescence, 90 h | shares compounds with T cruzi growth-1 | inhibition, % at 24.9 µM;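 active = mean loss of cell viability signal at or above a set limit, and enough replicates individually reaching it; inconclusive = meets only the mean limit or only the replicate share; inactive = meets neither condition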
Of the large screens only hits and unclear results are named; the others gave an inactive call (follow-up assays come after a bar, where shown). Sampled rows, rich in hits. Any-hit rate of the full collection: about 6.7%.

CCCNC(=O)N(C)C[C@@H]1Oc2ncc(C#Cc3ccccc3F)cc2C(=O)N([C@H](C)CO)C[C@H]1C	T cruzi growth-1 107 | T cruzi growth-2 97 | T cruzi growth-3 inactive | NIH3T3 tox inactive | NIH3T3 tox 2 43
O=C(C[C@@H]1C[C@H]2c3cc(NS(=O)(=O)c4ccccc4)ccc3O[C@H]2[C@@H](CO)O1)N1CCCCC1	T cruzi growth-1 101 | T cruzi growth-2 inactive | T cruzi growth-3 inactive | NIH3T3 tox inactive | NIH3T3 tox 2 inactive
CCCC(=O)Nc1ccc2c(c1)OC[C@@H](C)N(C(=O)CN(C)C)C[C@H](C)[C@H](OC)CN(C)C2=O	none (no result: C diff growth)
CCCC(=O)Nc1ccc2c(c1)C(=O)N(C)C[C@@H](OC)[C@H](C)CN(C(=O)CN(C)C)[C@H](C)CO2	none (no result: C diff growth)
COc1ccc(S(=O)(=O)Nc2cccc3c2O[C@H](CN(C)Cc2ccc(Oc4ccccc4)cc2)[C@H](C)CN([C@@H](C)CO)C3=O)cc1	none
Cc1noc(C)c1S(=O)(=O)N(C)C[C@@H]1Oc2ccc(NS(=O)(=O)c3cccs3)cc2C(=O)N([C@H](C)CO)C[C@@H]1C	none (no result: C diff growth)
Cn1cnc(S(=O)(=O)N2CCCCN3[C@H](C2)[C@H](c2ccc(-c4ccccc4)cc2)[C@@H]3CO)c1	T cruzi growth-1 103 | T cruzi growth-2 inactive | T cruzi growth-3 inactive | NIH3T3 tox inactive | NIH3T3 tox 2 inactive
C[C@H]1CN([C@@H](C)CO)C(=O)c2cc(NC(=O)Nc3ccccc3)ccc2O[C@H]1CN(C)S(=O)(=O)c1cccs1	none
O=S(=O)(c1ccccc1)N1CCCCN2[C@H](CO)[C@H](c3ccc(C#Cc4ccccn4)cc3)[C@H]2C1	none
CC(C)CC#Cc1ccc2c(c1)O[C@H](CN(C)Cc1ccccc1F)[C@H](C)CN([C@@H](C)CO)S2(=O)=O	T cruzi growth-1 inconclusive (no result: C diff growth) | T cruzi growth-2 107 | T cruzi growth-3 inactive | NIH3T3 tox inactive | NIH3T3 tox 2 105
Cc1cc(C(=O)Nc2cccc3c2O[C@@H](CN(C)Cc2ccc(C(=O)Nc4ccccc4N)cc2)[C@@H](C)CN([C@@H](C)CO)C3=O)n(C)n1	T cruzi growth-1 101 | T cruzi growth-2 102 | T cruzi growth-3 inactive | NIH3T3 tox inactive | NIH3T3 tox 2 inactive
C[C@H](CO)N1C[C@H](C)[C@@H](CN(C)C(=O)Nc2ccccc2)OCCCC[C@H](C)Oc2ccc(NC(=O)Nc3ccccc3)cc2C1=O	T cruzi growth-1 102 | T cruzi growth-2 107 | T cruzi growth-3 inactive | NIH3T3 tox inactive | NIH3T3 tox 2 inactive
O=C(C[C@@H]1C[C@@H]2c3cc(NS(=O)(=O)c4ccc(F)cc4)ccc3O[C@@H]2[C@@H](CO)O1)N1CCc2ccccc2C1	T cruzi growth-1 115 | T cruzi growth-2 100 | T cruzi growth-3 inactive | NIH3T3 tox inactive | NIH3T3 tox 2 inactive
CCCN1C[C@@H](C)[C@@H](OC)CN(C)C(=O)c2ccc(NC(=O)Nc3ccccc3F)cc2OC[C@@H]1C	none (no result: C diff growth)
COCC(=O)N[C@@H]1C=C[C@H](CC(=O)NCc2ccc(Cl)cc2)O[C@H]1CO	none (no result: C diff growth)
C[C@H]1CN([C@@H](C)CO)C(=O)Cc2cc(NC(=O)NC3CCCCC3)ccc2O[C@H]1CN(C)C(=O)Nc1cccc2ccccc12	none
Cc1cccc(-c2ccc([C@H]3[C@H]4CN(CCC(F)(F)F)CCCCN4[C@H]3CO)cc2)c1	T cruzi growth-1 inconclusive | T cruzi growth-2 103 | T cruzi growth-3 116 | NIH3T3 tox inactive | NIH3T3 tox 2 105
O=C([C@@H]1[C@@H](CO)[C@@H]2Cn3c(cccc3=O)[C@@H]2N1CC1CCCCC1)N1CCOCC1	none (no result: T cruzi growth-1)
O=C(c1ccc(F)cc1)N1CCCCN2[C@@H](CO)[C@@H](c3ccc(-c4ccc(F)cc4)cc3)[C@@H]2C1	none
C/C=C/c1ccc([C@@H]2[C@H](C#N)N(c3nc(CC)cs3)[C@H]2CO)cc1	T cruzi growth-1 104 | T cruzi growth-2 105 | T cruzi growth-3 inactive | NIH3T3 tox inactive | NIH3T3 tox 2 27
COCC(=O)N(C[C@@H]1N[C@@H](CO)[C@@H]1c1ccc(C2=CCCCC2)cc1)C(C)C	none
COc1ccccc1CN1CC[C@@H]2[C@H]1c1cc(-c3cccc(F)c3)ccc1N[C@@H]2CO	none
CC(C)NC(=O)N[C@@H]1CC[C@@H](CC(=O)NCCN2CCCC2)O[C@@H]1CO	none
C[C@@H]1CN([C@@H](C)CO)S(=O)(=O)c2ccc(Br)cc2O[C@@H]1CN(C)Cc1cccnc1	T cruzi growth-1 112 | T cruzi growth-2 107 | T cruzi growth-3 inactive | NIH3T3 tox inactive | NIH3T3 tox 2 inactive
CC(C)NC(=O)N1[C@@H](C#N)[C@@H](c2ccc(C#CC3CCCCC3)cc2)[C@@H]1CO	none
C[C@@H]1CN([C@H](C)CO)C(=O)Cc2cc(N(C)C)ccc2O[C@H]1CN(C)Cc1ccncc1	none
C[C@@H]1CCCCO[C@@H](CN(C)S(=O)(=O)c2ccc(F)cc2)[C@H](C)CN([C@@H](C)CO)C(=O)c2cc(NC(=O)Nc3cccc4ccccc34)ccc2O1	none
O=C(Nc1ccc(Cl)c(Cl)c1)N[C@@H]1CC[C@@H](CCn2cc(C3CC3)nn2)O[C@@H]1CO	none (no result: T cruzi growth-1)
CCN1[C@@H]2c3ccc(-c4ccc(F)cc4)c(=O)n3C[C@@H]2[C@@H](CO)[C@@H]1C(=O)Nc1ccccc1	none (no result: T cruzi growth-1)
N#C[C@H]1[C@@H](c2ccccc2)[C@H](CO)N1C(=O)c1cc(Cl)cc(Cl)c1	T cruzi growth-1 inconclusive | T cruzi growth-2 inconclusive | T cruzi growth-3 inactive | NIH3T3 tox inactive | NIH3T3 tox 2 inactive
CC(C)CC#Cc1ccc2c(c1)O[C@@H](CN(C)C(=O)Cc1ccccc1)[C@H](C)CN([C@H](C)CO)S2(=O)=O	T cruzi growth-1 129.2 | T cruzi growth-2 105.4 | T cruzi growth-3 99.5 | NIH3T3 tox inactive | NIH3T3 tox 2 106.8
O=C(C[C@@H]1C[C@H]2c3cc(NC(=O)NC4CCCC4)ccc3O[C@H]2[C@H](CO)O1)NCc1ccc(Oc2ccccc2)cc1	none (no result: T cruzi growth-1)
COc1ccc(S(=O)(=O)Nc2ccc3c(c2)C(=O)N([C@@H](C)CO)C[C@@H](C)[C@@H](CN(C)Cc2ccccc2)OCCCC[C@H](C)O3)cc1	none
